# From publication PMC4552634, “A New Set of Chemical Starting Points with Plasmodium falciparum Transmission-Blocking Potential for Antimalarial Drug Discovery” (PLoS ONE, 2015)
# Among all 13,000 compounds or so, about 3,200 (25%) showed an effect of 50% or more. The list shows a part of the results.
# Test system: P. falciparum stage V gametocytes
# Parameters: BacTiter-Glo ATP luminescence viability of purified stage V gametocytes in 384-well plates, per cent inhibition versus DMSO
# Conditions: 48 h, 5 µM; inhibitor
compound,measurement,value
CC(C)c1ccc(NS(=O)(=O)c2cccc(C(=O)NC3CCN(CC4CCCCC4)CC3)c2)cc1 [TCMDC-136739],% Inhibition,-17.03%
COc1ccc(NC(=O)Nc2ccc(C)c(-c3ccc(C(=O)Nc4ccncc4)cc3)c2)cc1 [TCMDC-133705],% Inhibition,11.61%
CCCOc1ccc(C=C(CC(=O)O)c2nc3ccccc3s2)cc1OCC [TCMDC-125020],% Inhibition,4.95%
CC(C)NCc1cccc(-c2cccc(-c3nc4ccccc4[nH]3)c2)c1 [TCMDC-132748],% Inhibition,37.6%
CC(Cc1ccc(OCCCCOc2ccccc2)cc1)NCCC1CCCN1C (stereo not shown) [TCMDC-140017],% Inhibition,116.2%
Cc1cc(NC2CCCC2)nc(Nc2ccccc2F)n1 [TCMDC-133463],% Inhibition,-1.86%
Cc1ccc(NC(=O)c2nc(N3CCN(c4ccncc4)CC3)ccc2Cl)cc1F [TCMDC-135103],% Inhibition,90.08%
CN1CC=C(c2c[nH]c3ccc(OCc4ccccc4)cc23)CC1 [TCMDC-132113],% Inhibition,-6.135%
CCNc1cc(C(=O)N[C@@H](Cc2ccccc2)[C@H](O)CN[C@H](C)C(C)(C)C)cc(N2CCCCS2(=O)=O)c1 [TCMDC-135194],% Inhibition,4.242%
CCc1[nH]nc(C(=O)Nc2cccc(N3CCCC3)c2)c1C [TCMDC-124845],% Inhibition,-34.24%
Cc1cc2nc(-c3ccc(OCC(=O)NCc4cccc(C(F)(F)F)c4)cc3)[nH]c2cc1C [TCMDC-140439],% Inhibition,-1.946%
C[C@H](Cc1ccc(OCCCCCCOc2ccc(C[C@@H](C)NC(=O)[C@H](O)c3cccc(Cl)c3)cc2)cc1)NC[C@H](O)c1cccc(Cl)c1 [TCMDC-131571],% Inhibition,-3.505%
COc1cccc(NC(=O)Cn2c(C)c(C(=O)C(F)(F)F)c3ccccc32)c1 [TCMDC-123800],% Inhibition,60.17%
Cc1cccc2nc(-c3ccc(-c4cccc(CN5CCC(CCN6CCCCC6)CC5)c4)s3)[nH]c12.O=C(O)C(F)(F)F [TCMDC-133923],% Inhibition,107.3%
Cc1cc(NC(=O)[C@H](CC(C)C)Nc2ccc(C#N)c3ccccc23)ccc1F [TCMDC-136623],% Inhibition,-63.41%
CN(CCCCN)Cc1ccc(-c2ccc(Cl)cc2)cc1 [TCMDC-140123],% Inhibition,92.64%
COC(=O)CCCCCOc1cc(Cc2cnc(N)nc2N)cc(OC)c1OC [TCMDC-137678],% Inhibition,-5.017%
COc1ccccc1C1CN(CCNC(=O)c2ncc(C)[nH]2)Cc2ccccc2O1 (stereo not shown) [TCMDC-124657],% Inhibition,-1.409%
Oc1ccc(Cl)cc1CN1CCC(CCOC(c2ccccc2)c2ccccc2)CC1 [TCMDC-136036],% Inhibition,7.087%
CCOc1cc(-c2nnc3[nH]c(=O)n(C)c(=O)c3n2)ccc1OC(C)C [TCMDC-124558],% Inhibition,-22.82%
Cc1cc(N[C@@H](CC(C)C)C(=O)NCc2cccc(F)c2)nc(Nc2ccccc2)n1 [TCMDC-134737],% Inhibition,-10.43%
CCNc1cc(C(=O)N[C@@H](Cc2ccccc2)[C@H](O)CNC2(CC)CCCCC2)cc(N2CCCCS2(=O)=O)c1 [TCMDC-135209],% Inhibition,82.14%
O=C(Nc1ccc(-c2cccc(-c3nc4ccccc4[nH]3)c2)cc1)NC1CC1c1ccccc1 (stereo not drawn) [TCMDC-133257],% Inhibition,-13.71%
CC(C)NCC(O)Cn1c2ccc(Br)cc2c2cc(Br)ccc21 (stereo not drawn) [TCMDC-124100],% Inhibition,43.74%
COc1c(C2CCN(CCCCNC(=O)C=Cc3ccccc3C(F)(F)F)CC2)ccc2c1CCCC2 [TCMDC-135279],% Inhibition,85.89%
CC(C)(C)OC(=O)C1CCCN(Cc2ccc(-c3cccc(-c4nc5ccccc5[nH]4)c3)cc2)C1.O=C(O)C(F)(F)F (stereo not drawn) [TCMDC-132560],% Inhibition,11.65%
Oc1ccc(CCNc2nc(N/N=C/c3ccc(Cl)cc3)nc(N3CCNCC3)n2)cc1 [TCMDC-138543],% Inhibition,-10.01%
O=c1cc(NC[C@@H]2CCC[C@@H]2NCc2ccc(Cl)c(Cl)c2)[nH]c2ccccc12 [TCMDC-139627],% Inhibition,-25.41%
CCCNC(=O)C1CCN(C(c2ccccc2)c2ccc(Cl)c(Cl)c2)CC1 (stereo not shown) [TCMDC-135517],% Inhibition,-34.35%
COc1ccc(N2CCN(CCCCNC(=O)c3ccc(NC(=O)c4ccc(OC(F)(F)F)cc4)cc3)CC2)c(OC)c1 [TCMDC-138149],% Inhibition,-10.77%
Cc1[nH]nc2cc(F)c(-c3cc(OC[C@@H](N)Cc4ccccc4)cnc3-c3ccoc3)cc12 [TCMDC-136295],% Inhibition,10.29%
Nc1ncc(-c2cccc(CCN3CCOCC3)c2)cc1-c1nc2ccc(Br)cc2[nH]1 [TCMDC-133135],% Inhibition,15.3%
COc1ccc(Nc2ncc3c(-c4cccc(NC(=O)Cc5ccc(F)cc5)c4)c[nH]c3n2)cc1OC [TCMDC-135252],% Inhibition,-55.08%
O=C(Cc1ccc[n+]([O-])c1)Nc1ccc(-c2cccc(-c3nc4cc(C(F)(F)F)ccc4[nH]3)c2)cc1 [TCMDC-136991],% Inhibition,-49.92%
